Screens (PubChem)
PrPC TRFRET = cell surface PrPC inhibition, primary TR-FRET screen; TR-FRET read-out; inhibition, % at 13.8 µM; 370,000 compounds, 0.43% hits; P04156; in the data active means inhibition above about 24%
PrP UTR inh = suppresses PrP 5' UTR mRNA reporter expression; cell-based PrP 5' UTR mRNA reporter, plate reader; inhibition, % (test concentration not listed); 340,000 compounds, 0.35% hits; in the data active means inhibition above about 52%
PfHsp40 rescue = restores yeast growth despite PfHsp40 toxicity. S. cerevisiae expressing PfHsp40, growth rescue, ATP luminescence. 340,000 compounds, 0.68% hits. growth rescue, % at 12.5 µM. AID 504582; in the data active means growth rescue above about 28%, passing the limit was not always enough;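 further: yeast W303a lacking pdr1 and pdr3 grown in galactose medium; growth measured after three days at 30 °C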
RecA intein inh = Mtb RecA intein splicing inhibition; cell-free RecA intein splicing, fluorescence; 290,000 compounds, 0.75% hits; inhibition, % (concentration not given with the values); AID 2221; in the data active means inhibition above about 30%
Target sequence (P9WHJ3 whole entry, looked up): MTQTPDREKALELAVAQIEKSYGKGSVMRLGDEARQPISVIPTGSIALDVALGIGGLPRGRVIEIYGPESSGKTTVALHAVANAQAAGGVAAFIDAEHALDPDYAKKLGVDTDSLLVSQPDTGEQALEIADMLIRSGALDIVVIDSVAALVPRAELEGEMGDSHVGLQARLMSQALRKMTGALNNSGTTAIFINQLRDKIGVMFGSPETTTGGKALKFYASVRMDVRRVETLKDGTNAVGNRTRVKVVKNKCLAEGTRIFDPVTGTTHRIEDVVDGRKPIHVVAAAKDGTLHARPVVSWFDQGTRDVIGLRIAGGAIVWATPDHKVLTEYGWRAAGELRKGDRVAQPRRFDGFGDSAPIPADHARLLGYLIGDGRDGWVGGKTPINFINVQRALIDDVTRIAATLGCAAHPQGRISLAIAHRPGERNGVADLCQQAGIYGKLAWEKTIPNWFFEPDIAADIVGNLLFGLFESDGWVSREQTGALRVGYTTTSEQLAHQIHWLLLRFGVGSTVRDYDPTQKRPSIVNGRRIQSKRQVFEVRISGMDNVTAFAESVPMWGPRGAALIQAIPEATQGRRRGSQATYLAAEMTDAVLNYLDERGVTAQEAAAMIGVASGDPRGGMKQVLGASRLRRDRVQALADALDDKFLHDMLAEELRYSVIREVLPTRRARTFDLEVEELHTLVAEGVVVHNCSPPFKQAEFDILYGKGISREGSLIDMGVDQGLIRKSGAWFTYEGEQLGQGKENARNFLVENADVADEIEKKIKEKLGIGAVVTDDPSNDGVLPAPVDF
BJeLR viability = BJeLR cell viability loss | inhibition, % (no concentration beside the values) | BJeLR (HRASV12) viability, CellTiter-Glo ATP luminescence, 48 h | 300,000 compounds, 0.17% hits | AID 1554; in the data active means inhibition above about 50%
SSB-PriA inh = K. pneumoniae PriA-SSBct interaction inhibition. AlphaScreen SSBct-PriA binding, biotinylated peptide. inhibition, % at 33 µM. 430,000 compounds, 0.6% hits; in the data active means inhibition mostly above about 37%, no sharp cut-off; inactive means mostly below about 20%
Of the large screens only hits and unclear results are named; the others gave an inactive call; ! = not active in a repeat. A selection: hits, their analogues and other compounds. The true share with any hit is near 1.9%.

Cc1nc(SCC(=O)Nc2cc(Cl)ccc2[N+](=O)[O-])nc(C)c1C	SSB-PriA inh 52
O=C(Cc1csc2nc(-c3ccccc3)cn12)Nc1ccc2c(c1)OCCO2	SSB-PriA inh 44 (no result: PrPC TRFRET, PrP UTR inh, PfHsp40 rescue, RecA intein inh, BJeLR viability)
C[C@@H](C(=O)Nc1nc(-c2ccccn2)cs1)N1C(=O)C2CCCCC2C1=O (stereo partly drawn)	SSB-PriA inh 81
Cc1nc2c([N+](=O)[O-])c(C)c(C)cc2[nH]1	none (no result: PfHsp40 rescue)
COc1ccc(N2CCN(Cc3cc4c(cc3Br)OCCO4)CC2)cc1	none
COC(=O)C1=C(c2ccc(S(C)(=O)=O)cc2)C[C@@H]2CC[C@H]1N2C(=O)N1CCCCC1	PfHsp40 rescue 78
COc1ccc(NC(=O)c2cccc(Oc3ccccn3)c2)cc1Cl	none (no result: PrPC TRFRET, PrP UTR inh, PfHsp40 rescue, RecA intein inh, BJeLR viability)
O=C(CCS(=O)CCC(=O)NCc1ccccc1)NCc1ccccc1	none
O=C(O)CNC(=O)CC1SC(=NN=C2CSC(=O)N2)NC1=O (stereo not drawn)	SSB-PriA inh 95 (no result: PrPC TRFRET, PrP UTR inh, PfHsp40 rescue, RecA intein inh, BJeLR viability)
CCOP(=O)(CC(N)=O)OCC	none (no result: PrPC TRFRET, PrP UTR inh, PfHsp40 rescue, RecA intein inh, BJeLR viability)
O=C(Nc1nc(-c2ccccn2)cs1)c1ccc(Oc2ccc(C(=O)Nc3nc(-c4ccccn4)cs3)cc2)cc1	none (no result: PrPC TRFRET, PrP UTR inh, PfHsp40 rescue, RecA intein inh, BJeLR viability)
O=C(Nc1nnc(-c2cc(Cl)sc2Cl)o1)c1ccc2ncsc2c1	none (no result: PrPC TRFRET, PrP UTR inh, PfHsp40 rescue, RecA intein inh, BJeLR viability)
CC(C)(C)CNC(=O)c1ccc(C(=O)Nc2nc(-c3ccccn3)cs2)cc1	none (no result: PrPC TRFRET, PrP UTR inh, PfHsp40 rescue, RecA intein inh, BJeLR viability)
CCN(CC)S(=O)(=O)c1ccc(C(=O)NC[C@](C)(O)c2cc3ccccc3s2)cc1	none (no result: PrPC TRFRET, PrP UTR inh, PfHsp40 rescue, RecA intein inh, BJeLR viability)
Clc1cc(Cl)nc(-c2ccccn2)n1	none (no result: PrPC TRFRET, PrP UTR inh, PfHsp40 rescue, RecA intein inh, BJeLR viability)
Cc1cc(Nc2ccc(Cl)cc2)n2nc(C(F)(F)F)nc2n1	none (no result: PrPC TRFRET, PrP UTR inh, PfHsp40 rescue, RecA intein inh, BJeLR viability)
O=C1CCC(C(=O)NCC#CCOc2ccc3c(c2)OCO3)N1 (stereo not drawn)	none (no result: PrPC TRFRET, PrP UTR inh, PfHsp40 rescue, RecA intein inh, BJeLR viability)
Fc1ccc(NC(=S)N2CCCc3ccccc32)cc1	SSB-PriA inh 41
O=C(O)CCC(=NNC(=O)c1ccc(F)cc1)c1ccc(Br)cc1	none (no result: PrPC TRFRET, PrP UTR inh, PfHsp40 rescue, RecA intein inh, BJeLR viability)
Cc1ccc(CNC(=O)C2COc3ccccc3O2)cc1 (stereo not drawn)	PfHsp40 rescue 103
CCCCN(CC)S(=O)(=O)c1ccc(C(=O)N(CCCN(C)C)c2nc3cc(C)cc(C)c3s2)cc1	none
CN(C)S(=O)(=O)c1cccc(NC(=O)CNCc2ccccn2)c1	SSB-PriA inh 50
Cc1cccc(N=C2NN=C(c3ccc4c(c3)OCCO4)CS2)c1	none (no result: PrP UTR inh)
COc1ccc(C#Cc2c(-c3ccccc3)n(-c3ccccc3)c3ccc(CO)cc23)cc1	PfHsp40 rescue 65 (no result: RecA intein inh, BJeLR viability)
CC(C)C1C(C#N)=C(N)Oc2n[nH]c(C(C)(C)C)c21 (stereo not drawn)	none (no result: RecA intein inh, BJeLR viability)
COc1cccc(/C=C(/C#N)c2ccc(F)cc2)c1OCc1cccc(C(=O)O)c1	none
COc1ccc2nc(NN=C(C)c3ccccn3)cc(C)c2c1	PfHsp40 rescue 784 (no result: RecA intein inh, BJeLR viability)
CCc1cc(C(=O)Nc2nc(-c3ccccn3)cs2)sc1C	PfHsp40 rescue 365 (no result: RecA intein inh, BJeLR viability)
C/C=C/C(=O)Nc1cc(C)nn1-c1nc2c(c(=O)[nH]1)CCC2	none (no result: PrPC TRFRET, PrP UTR inh, PfHsp40 rescue, RecA intein inh, BJeLR viability)
Nc1nc(N)nc(-c2ccccn2)n1	SSB-PriA inh 78
Cc1cccnc1NC(=S)Nc1ccc(F)cc1F	none (no result: RecA intein inh)
N#C/C(=C(/O)CCl)c1nc2ccccc2[nH]1	PrPC TRFRET 27
COc1ccccc1Nc1cc(C(=O)NCCCN2CCOCC2)c2ccccc2n1	PfHsp40 rescue 68
Cc1ccc(NC(=O)c2ccccc2NC(=O)C2COc3ccccc3O2)c(C(=O)c2ccccc2)c1 (stereo not drawn)	SSB-PriA inh 61 (no result: PrPC TRFRET, PrP UTR inh, PfHsp40 rescue, RecA intein inh, BJeLR viability)
CCCCNC(=O)C(=O)Nc1ccc(F)c(Cl)c1	none (no result: PrPC TRFRET, PrP UTR inh, PfHsp40 rescue, RecA intein inh, BJeLR viability)
O=C(NC(c1ccccc1)c1ccccc1)N(Cc1cnc2ccccn12)c1ccccc1	SSB-PriA inh 44 (no result: PrPC TRFRET, PrP UTR inh, PfHsp40 rescue, RecA intein inh, BJeLR viability)
CN(C1CC1)S(=O)(=O)c1ccc(C(=O)Nc2c3c(nn2C)CCC3)cc1	none (no result: PrPC TRFRET, PrP UTR inh, PfHsp40 rescue, RecA intein inh, BJeLR viability)
O=C(Nc1nc(-c2ccccn2)cs1)c1cc(F)cc(F)c1	none (no result: PrPC TRFRET, PrP UTR inh, PfHsp40 rescue, RecA intein inh, BJeLR viability)
CC(C)(C)NC(=O)N1CC(Oc2nc3c(Cl)cccc3s2)C1	none (no result: PrPC TRFRET, PrP UTR inh, PfHsp40 rescue, RecA intein inh, BJeLR viability)
C=CCN1CC[C@]23c4c5ccc(O)c4OC2[C@H](O)CC[C@@]3(O)[C@H]1C5 (stereo partly drawn)	none (no result: RecA intein inh, BJeLR viability)
Cc1nc(C)c(C(=O)Nc2nc(-c3ccccn3)cs2)s1	SSB-PriA inh 157 (no result: PrPC TRFRET, PrP UTR inh, PfHsp40 rescue, RecA intein inh, BJeLR viability)
O=C(c1ccccc1C(F)(F)F)N1CCCC(c2nnc(-c3cccs3)o2)C1 (stereo not drawn)	none (no result: PrPC TRFRET, PrP UTR inh, PfHsp40 rescue, RecA intein inh, BJeLR viability)
COCCn1c(SCC(=O)NCc2ccc(F)cc2)nc2ccccc21	none
COc1cc(NC(=O)N2CCC(S(=O)(=O)CC(C)C)CC2)cc(OC)c1	none (no result: PrPC TRFRET, PrP UTR inh, PfHsp40 rescue, RecA intein inh, BJeLR viability)
Cc1ccc(C(=O)Nc2nc(-c3ccccn3)cs2)cc1	SSB-PriA inh 78 (no result: PrPC TRFRET, PrP UTR inh, PfHsp40 rescue, RecA intein inh, BJeLR viability)
O=C(c1cc(=O)c(OCc2ccccc2)co1)N1CCN(c2ccccn2)CC1	none (no result: PrPC TRFRET, PrP UTR inh, PfHsp40 rescue, RecA intein inh, BJeLR viability)
